Compound activity deposited in PubChem by several laboratories.
Rows were chosen to be rich in hits. Some 2.1% of all compounds tested hit in one or more screens of this group.
PrP UTR inh: inhibition of PrP 5' UTR reporter expression | cell-based PrP 5' UTR mRNA reporter, plate reader | inhibition, % (no concentration beside the values) | 340,000 tested, 0.35% active | AID 488862, 2010; in the data active = inhibition above about 52%
PfHsp40 rescue: rescue of yeast from PfHsp40 toxicity, primary screen, S. cerevisiae, ATP luminescence. AID 504582, 2011. S. cerevisiae expressing PfHsp40, growth rescue. growth rescue, % at 12.5 µM. 340,000 tested, 0.68% active; in the data active = growth rescue above about 28%, passing the limit was not always enough; inconclusive = no clear call, values can overlap the other calls;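 note: yeast W303a lacking pdr1 and pdr3 grown in galactose medium; growth measured after three days at 30 °C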
PrPC TRFRET: inhibitors of human cell surface prion protein PrPC, primary screen, cell-based, TR-FRET | Major prion protein (Homo sapiens), P04156 | TR-FRET read-out | inhibition, % at 13.8 µM | 370,000 tested, 0.43% active | AID 720596, 2013; in the data active = inhibition above about 24%
BJeLR lethal: MLPCN primary cell-based screen for lethality selective to Ras in HRASV12 cells. BJeLR (HRASV12) viability, CellTiter-Glo ATP luminescence, 48 h. inhibition, % (concentration not given with the values). 300,000 tested, 0.17% active. AID 1554, 2009; in the data active = inhibition above about 50%; inconclusive = no clear call, values can overlap the other calls
DUSP3 inh: VHR1 phosphatase inhibitors, primary screen, biochemical, absorbance, uHTS; recombinant VHR phosphatase, pNPP absorbance; inhibition, % at 13.3 µM; 290,000 tested, 0.52% active; Dual specificity protein phosphatase 3 (Homo sapiens), P51452; AID 1654, 2009; in the data active = inhibition above about 50%
Target sequence (P51452 whole entry, looked up): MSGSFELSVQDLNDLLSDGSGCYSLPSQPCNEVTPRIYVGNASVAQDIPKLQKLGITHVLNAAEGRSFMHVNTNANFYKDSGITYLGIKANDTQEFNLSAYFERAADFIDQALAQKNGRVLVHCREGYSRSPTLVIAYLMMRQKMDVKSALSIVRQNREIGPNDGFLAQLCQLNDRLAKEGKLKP
MazF activator: activators of E. coli MazEF toxin-antitoxin RNase, primary screen, biochemical, fluorescence, uHTS; Endoribonuclease toxin MazF (Escherichia coli (strain K12)), P0AE70; FAM/BHQ RNA-DNA oligo cleavage fluorescence, 5 h; activation, % at 20 µM; 350,000 tested, 0.32% active; in the data active = activation above about 50%
Target sequence (P0AE70 whole entry, looked up): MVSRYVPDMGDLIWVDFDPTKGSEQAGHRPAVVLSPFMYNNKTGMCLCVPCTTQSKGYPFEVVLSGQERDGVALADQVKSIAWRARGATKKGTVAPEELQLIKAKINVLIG
PrP 5UTR single: prion 5' UTR mRNA inhibition, cherry-pick retest; shares compounds with PrP UTR inh; cell-based prion protein 5' UTR reporter, plate reader; inhibition, % at 2.5 µM; 1,100 tested, 48% active; AID 504592, 2011; in the data active = inhibition above about 54%; inconclusive = no clear call, values can overlap the other calls
Hits are given with their value; - = inactive; ? = inconclusive; . = not tested or not shown; ! = not confirmed by another sample.

SMILES | PrP UTR inh | PfHsp40 rescue | PrPC TRFRET | BJeLR lethal | DUSP3 inh | MazF activator | PrP 5UTR single
COC(=O)C1=C(c2ccccc2OCc2ccccc2)C[C@@H]2CC[C@H]1N2C(=O)NCCc1ccc(F)cc1 | 58 | - | - | . | . | - | -
CC(C)(C)c1ccc(-c2nnc(SCC(=O)Nc3ccc4cn[nH]c4c3)n2-c2ccc(Cl)cc2)cc1 | . | . | - | . | . | . | .
CN(C)c1cccc(C(=O)OCC(=O)N(Cc2ccccc2)C2CCS(=O)(=O)C2)c1 (configuration not stated) | 60 | - | - | . | - | - | -
CC1(C)CC(=O)N(CC(=O)N2CCN(Cc3ccccc3)CC2)c2ccccc2S1(=O)=O | . | . | - | . | . | . | .
O=C(Cn1nnc(N2CCOCC2)n1)NN=Cc1ccccc1Cl | . | . | - | . | . | . | .
O=C(CSC1=NCCS1)Nc1ccc2ccccc2c1 | - | - | - | - | - | - | .
COc1ccccc1S(=O)(=O)c1ccccc1[N+](=O)[O-] | - | - | - | - | - | - | .
CCCc1ccc(C(=O)O/N=C(\N)c2ccccn2)cc1 | 88 | - | - | - | - | - | 77
COC(=O)Nc1ccc(S(=O)(=O)N2CCCCC2C(=O)NCc2ccco2)cc1 (configuration not stated) | 89 | - | - | - | - | - | -
Cc1ccc(-n2[nH]c(=O)c(-c3ccccn3)c2C)cc1 | 72 | - | - | - | - | - | 68
COc1ccc(C2C(C(=O)Nc3c(C)cccc3C)CCC(=O)N2c2ccc(OC)cc2)cc1 (configuration not stated) | . | . | - | . | . | . | .
CCc1cc2c(=O)c(-c3ccc4c(c3)OCCO4)coc2c(CN2CCCCC2C)c1O (configuration not stated) | - | - | - | - | - | - | .
CCCCNC(=O)CSc1nc2ccsc2c(=O)n1CCCC(=O)NCCc1ccc(S(N)(=O)=O)cc1 | - | - | - | - | - | - | .
Cc1c(NC(=O)C2CCCN(S(=O)(=O)c3ccc(Br)s3)C2)c(=O)n(-c2ccccc2)n1C (configuration not stated) | . | . | - | . | . | . | .
CCOc1ccccc1C1CC(=O)Nc2cc3c(cc21)OCCO3 (configuration not stated) | 56 | - | - | - | - | - | 84
CCN(CCO)c1ccc(N=Nc2cc(C)[nH]n2)cc1 | 61 | - | - | - | - | - | 62
CC(C)(C)C(=O)C(Cl)C(=O)Nc1ccccc1 (configuration not stated) | - | 275 | - | - | - | - | .
CC(=O)OCC(=O)[C@@]1(O)CC[C@H]2[C@@H]3CCC4=CC(=O)CC[C@]4(C)[C@H]3[C@@H](O)C[C@@]21C | 65! | - | - | - | - | - | -
CC(OC(=O)CCN=C1NS(=O)(=O)c2ccccc21)C(=O)NCc1ccccc1 (configuration not stated) | 67 | - | - | - | . | - | -
CCOc1ccc(NC(=O)CN(C)C(=O)C2CCCC2)cc1OCC | 83 | - | - | - | - | - | -
CNS(=O)(=O)c1cc(Cl)ccc1Sc1ccccc1C(=O)O | - | - | - | - | - | - | .
Cc1ccc(NC2CCCN(C(=O)C3CCCC3)C2)cc1C (configuration not stated) | - | - | - | - | - | - | .
COc1cccc(C(=O)O/N=C(\N)c2ccccn2)c1 | 52 | - | - | - | - | - | 91
O=C(C1CCCCC1)N1CCC2CC1c1cc(Cl)ccc12 (configuration not stated) | - | - | - | . | . | - | .
O=S(=O)(c1sccc1Br)n1c(CN2CCOCC2)nc2ccccc21 | . | . | - | . | . | . | .
SMILES | PrP UTR inh | PfHsp40 rescue | PrPC TRFRET | BJeLR lethal | DUSP3 inh | MazF activator | PrP 5UTR single
N#Cc1c(NC(=O)CSc2ncn[nH]2)sc2c1CCCC2 | 68 | - | - | - | - | - | 67
COc1ccc(-c2csc(C(C)(O)c3cccc(F)c3)n2)cc1OC (configuration not stated) | . | . | - | . | . | . | .
COc1ccc(NC(=O)N(C)C[C@H]2Oc3ccc(NC(=O)Nc4ccc(C(F)(F)F)cc4)cc3C(=O)N([C@H](C)CO)C[C@@H]2C)cc1 | 65 | - | - | . | . | - | -
COc1ccc2c(c1)sc(N)[n+]2Cc1cc(C)cc2cccnc12 | - | - | - | 52.4 | - | - | .
CN(C)C1(CNC(=O)c2cccc(S(=O)(=O)Nc3ccc(Br)cc3)c2)CCCCC1 | - | - | - | - | . | - | .
COc1ccccc1C1CCN(c2cc(O)ccc2[N+](=O)[O-])CC1 | - | 124 | - | - | - | - | .
CCOC(=O)Nc1cccc(Nc2ccccc2)c1 | - | - | - | - | - | - | .
COc1cccc(-c2ccc3ncnc(NCc4cc(C)cs4)c3c2)c1 | 61 | ? | - | . | . | - | -
O=C(c1ccccc1)c1cc([N+](=O)[O-])ccc1N1CCOCC1 | - | - | - | - | - | - | .
O=C(Nc1nc2cc3c(cc2s1)OCCO3)C1=COCCO1 | 92 | - | - | - | - | - | 86
COc1ccc(/C=C2\CC3(OC(=O)c4ccc(F)cc4)CCCN2C3)cc1 (configuration not stated) | . | . | - | . | . | . | .
COC(=O)/C=C/c1cccc([C@H]2[C@@H]3C=CC[C@@H](C)[C@@H]3C(=O)N2Cc2ccccc2)c1 | - | - | - | . | . | - | .
C=CCN=C1NN=C(c2cc(C)n(CC=C)c2C)CS1 | 83 | - | - | - | - | - | 79
CC1OC(OC2C=C3CCC4C(CCC5(C)C(c6ccc(=O)oc6)CCC45O)C3(C)CC2)C(O)C(OC2OC(CO)C(O)C(O)C2O)C1O (configuration not stated) | 93 | - | - | . | . | - | 92
Cc1nc2nc(N)nc(OCc3ccccc3)c2nc1C | . | . | - | - | . | - | .
COc1cc(/C=N/O)ccc1OCc1ccc(C(=O)O)cc1 | 88 | - | - | - | - | - | 91
COCCn1c(C)cc(C2=NNC(=Nc3ccccc3F)SC2)c1C | 67 | - | - | - | - | - | ?
CCn1c(/C=C/c2c[nH]c3ccccc23)nc2ccccc2c1=O | - | - | - | - | - | - | .
